Measurements from PubChem BioAssay (NCI).
Compounds without any hit were thinned out: in the full panel of roughly 83,000, 20% have a hit.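 Testing used 96-well plates and a 48-hour single-concentration exposure. Example: -40 means 40% of the starting cells died.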 The source made the active and inactive calls.

system: NCI-H460 lung; assay: NCI-60 one-dose screen, 48 h (100 = growth as untreated, 0 = no growth, -100 = all killed); conditions: 10 µM
Experimental: Growth inhibition of the NCI-H460 human Non-Small Cell Lung tumor cell line is measured as a screen for anti-cancer activity. Cells are grown in 96 well plates and exposed to the test compound for 48 hours. Compounds are tested at a single concentration, which is 10^-5 M for most compounds. The reported endpoint is percent growth (GI% or GIPRCNT), where numbers from 0 - 100% represent growth inhibition, and numbers from -100% - 0 represent cell death. For example, a value of 40 represents 60% growth inhibition. A value of 0 means no net growth occurred over the course of the experiment. A value of -40 indicates 40% of cells at the beginning of the experiment died by the end of the experiment. A value of -100 means all cells are dead at the end of the experiment.
NCI-60 Human Tumor Cell Lines Screen was performed using the standard one-dose NCI protocol, which is described in more detail at https://dtp.cancer.gov/discovery_development/nci-60/default.htm.
Compounds with GIPRCNT values below 10 were considered active. Activity score was based on GIPRCNT using the following formula: […]
Score is 0 for GIPRCNT values of 100 or above, 50 for GIPRCNT values of 0, and 100 for GIPRCNT values of -100.

SMILES	growth
CC1=C(C=O)C2=C(C)C3(CC3)[C@@](C)(O)C(=O)C2=C1	2.24% (active)
O=C(/C=C/c1ccc(Cl)cc1Cl)c1nc2ccccc2n1Cc1ccc(Br)cc1	78.1% (inactive)
C#CCCCN(CCNc1ccnc2cc(Cl)ccc12)C(=O)CCC(=O)O[C@@H]1O[C@@H]2OC3(C)CC[C@H]4[C@H](C)CC[C@@H]([C@H]1C)[C@@]24OO3	40.6% (inactive)
O=C(NC([Se])=NC1CCCCC1)c1ccccc1	11.6% (inactive)
CCOC(=O)C1=C(Nc2ccccc2)C(=O)OC12C(=O)Nc1ccccc12 (stereo not given)	108% (inactive)
O=C(/C=C/c1ccc(Cl)cc1Cl)c1nc2ccccc2n1Cc1ccc(F)cc1	43.8% (inactive)
C[C@H]1[C@@H](CC(=O)N[C@@H](Cc2coc3ccccc23)B(O)O)O[C@@H]2OC3(C)CC[C@H]4[C@H](C)CC[C@@H]1[C@@]24OO3	-28.2% (active)
C=CC[Se]C(=O)c1ccc(C(=O)[Se]CC=C)s1	-53.2% (active)
CC[C@]12C=CCN3CC[C@@]4(c5ccc(OC)cc5N(C)[C@H]4[C@@](O)(C(=O)OC)[C@@H]1OC(=O)CCC[P+](c1ccc(C)cc1)(c1ccc(C)cc1)c1ccc(C)cc1)[C@@H]32	-85.2% (active)
COCCOCCOCCOc1ccc(-n2cc(-c3ccc(O[C@H]4O[C@@H]5OC6(C)CC[C@H]7[C@H](C)CC[C@@H]([C@H]4C)[C@@]57OO6)cc3)nn2)cc1	70.6% (inactive)
CCC[Se]C(=O)c1ccc(C(=O)[Se]CCC)s1	-11.9% (active)
CC[C@]12C=CCN3CC[C@@]4(c5ccc(OC)cc5N(C)[C@H]4[C@@](O)(C(=O)OC)[C@@H]1OC(=O)CCCC[P+](C1CCCCC1)(C1CCCCC1)C1CCCCC1)[C@@H]32	5.27% (active)
O=C(/C=C/c1ccccc1Cl)c1nc2ccccc2n1Cc1ccc(F)cc1	-54.6% (active)
COc1cc(OC)c(S(=O)(=O)N(CCCl)CCCl)cc1C(=O)/C=C/c1ccc(C)cc1	31.9% (inactive)
O=C(/C=C/c1ccco1)c1nc2ccccc2n1Cc1ccc(F)cc1	70.9% (inactive)
O=C(/C=C/c1cccc(Br)c1)c1nc2ccccc2n1Cc1ccc(Br)cc1	-40.3% (active)
O=C(/C=C/c1ccco1)c1nc2ccccc2n1Cc1ccc(Br)cc1	32.4% (inactive)
COC(=O)c1ccc(-n2cc(CCCN(CCNc3ccnc4cc(Cl)ccc34)C(=O)CCC(=O)O[C@@H]3O[C@@H]4OC5(C)CC[C@H]6[C@H](C)CC[C@@H]([C@H]3C)[C@@]46OO5)nn2)cc1	52.1% (inactive)
COc1ccc2cc([C@H](C)C(=O)[Se]CCC#N)ccc2c1	-27.2% (active)
C#CC[Se]C(=O)c1ccc(C(=O)[Se]CC#C)s1	40.9% (inactive)

SMILES	growth
C#CC[Se]C(=O)c1ccc2n[se]nc2c1	63.9% (inactive)
CC[C@]12C=CCN3CC[C@@]4(c5ccc(OC)cc5N(C)[C@H]4[C@@](O)(C(=O)OC)[C@@H]1OC(=O)CCCC[P+](c1ccc(C)cc1)(c1ccc(C)cc1)c1ccc(C)cc1)[C@@H]32	-86.6% (active)
COc1ccc(OC)c(/C=C/C(=O)c2nc3ccccc3n2Cc2ccc(F)cc2)c1	-30.9% (active)
N#C[Se]CC(=O)Nc1cccc(C(F)(F)F)c1	-9.31% (active)
Cc1ccc2[nH]c(=S)n(-c3ccc(F)cc3)c(=O)c2c1	106% (inactive)
CC12CCC3(CCC(=O)NCCCNc4ccnc5cc(Cl)ccc45)[C@@](C)(OO[C@]3(C)O1)O2	7.06% (active)
CN(C)CCc1cn(C2CCC2)c2cccc(O)c12	70.7% (inactive)
COCCOCCOCCOc1ccc(-n2cc(CCCN(CCNc3ccnc4cc(Cl)ccc34)C(=O)CCC(=O)O[C@@H]3O[C@@H]4OC5(C)CC[C@H]6[C@H](C)CC[C@@H]([C@H]3C)[C@@]46OO5)nn2)cc1	52% (inactive)
C[C@H]1[C@@H](Oc2ccc(-c3cn(-c4ccnc5cc(Cl)ccc45)nn3)cc2)O[C@@H]2OC3(C)CC[C@H]4[C@H](C)CC[C@@H]1[C@@]24OO3	25.3% (inactive)
COc1cc2cc(C(=O)N3C[C@@H](CCl)c4c3cc(OC(=O)N3CCN(C)[C@@H]5CSSC[C@H]53)c3ccccc43)[nH]c2c(OC)c1OC	-68.9% (active)
CCOP(=O)(CC(F)(F)C(F)(F)F)OCC	91.6% (inactive)
C[C@H]1[C@H](OC(=O)CCC(=O)N(CCCc2cn(-c3ccc(CN4CCOCC4)cc3)nn2)CCNc2ccnc3cc(Cl)ccc23)O[C@@H]2OC3(C)CC[C@H]4[C@H](C)CC[C@@H]1[C@@]24OO3	7.93% (active)
O=C(/C=C/c1ccc(Cl)cc1)c1nc2ccccc2n1Cc1ccc(F)cc1	26.8% (inactive)
CC1=C2C(=C[C@@](C)(COP(=O)(Oc3ccccc3)Oc3ccccc3)[C@@H]2O)C(=O)[C@@](C)(O)C12CC2	-35.4% (active)
O=C(/C=C/c1cccc(Br)c1)c1nc2ccccc2n1Cc1ccc(F)cc1	33.1% (inactive)
O=C(/C=C/c1ccccc1)c1nc2ccccc2n1Cc1ccc(Br)cc1	-47% (active)
CCOP(=O)(OCC)C(NC(C)=O)C(=O)SCCN (stereo not given)	121% (inactive)
CC[C@@]12CC(C(=O)OC)=C3Nc4cc5c(cc4[C@@]34CCN(C[C@H]3O[C@H]31)[C@@H]24)[C@@H]1[C@H](O5)[C@@H](O)[C@@]2(CC)CC(C(=O)OC)=C3Nc4cc(OC)ccc4[C@@]34CCN1[C@@H]24	15.9% (inactive)
C[C@H]1[C@H](OC(=O)CCC(=O)N(CCCc2cn(-c3ccc(C#N)cc3)nn2)CCNc2ccnc3cc(Cl)ccc23)O[C@@H]2OC3(C)CC[C@H]4[C@H](C)CC[C@@H]1[C@@]24OO3	58.2% (inactive)
C[C@H]1[C@H](OC(=O)CCC(=O)N(CCCc2cn(-c3ccc([N+](=O)[O-])cc3)nn2)CCNc2ccnc3cc(Cl)ccc23)O[C@@H]2OC3(C)CC[C@H]4[C@H](C)CC[C@@H]1[C@@]24OO3	53.5% (inactive)
